# Hit rate of the full screen: of about 410,000 compounds, about 6,400 (1.6%) were called active. A call without a number means that no potency is given here. Inconclusive results (about 20%) are left out. The call rests on the fitted dose curve; in most records, active means well fitted inhibition curve with a large enough effect; inconclusive means small, poorly fitted or top-dose-only effect; inactive means no such curve, though single readings can be large or run the other way. This excerpt belongs to a sample that is enriched for actives.
# Target: Glucagon-like peptide 1 receptor (Homo sapiens) (UniProt P43220)
# Sequence (P43220 whole entry, looked up): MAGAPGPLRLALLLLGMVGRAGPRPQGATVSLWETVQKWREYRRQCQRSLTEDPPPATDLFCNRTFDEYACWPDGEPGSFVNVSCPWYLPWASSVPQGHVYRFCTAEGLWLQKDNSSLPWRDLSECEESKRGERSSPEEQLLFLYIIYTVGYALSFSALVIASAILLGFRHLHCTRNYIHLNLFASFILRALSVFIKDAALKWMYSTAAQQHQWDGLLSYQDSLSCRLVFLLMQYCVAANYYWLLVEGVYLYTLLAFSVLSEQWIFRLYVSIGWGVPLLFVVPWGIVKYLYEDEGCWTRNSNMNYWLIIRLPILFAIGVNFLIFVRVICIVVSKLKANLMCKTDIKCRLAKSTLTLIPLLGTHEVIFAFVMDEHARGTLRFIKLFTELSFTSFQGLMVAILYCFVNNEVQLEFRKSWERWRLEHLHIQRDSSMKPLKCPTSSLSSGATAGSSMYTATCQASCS
# Test: qHTS of GLP-1 Receptor Inverse Agonists (Inhibition Mode); further: nearly all actives have a fitted effect of over 55% in size
# Settings: HEK293 GLP-1R CRE-luciferase, luminescence, 24 h, GLP-1R form is constitutively active; series mostly up to 38.3 µM
# In short: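 GLP-1R inverse agonism mode: basal reporter luminescence in engineered HEK293 cells measured after one day of compound exposure at 37 deg C, with a 12 min room-temperature detection step.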
# Potency means the concentration at half of the fitted maximal effect.
row,SMILES,Potency
1,Cc1ccc(C(=O)N[C@H](C(=O)N2CCN(c3ncccn3)CC2)C(C)C)cc1,inactive
2,CCOC(=O)C1(C)CCCN(C(=O)c2ccc(F)c(Cl)c2)C1 (stereo not given),inactive
3,CC1(C(=O)NS(=O)(=O)c2cccc(F)c2)CCN1C(=O)c1cccc2ccccc12 (stereo not given),inactive
4,Clc1ccccc1Nc1nc(NCc2cccs2)nc2ccsc12,inactive
5,COc1ccc(-c2ccc3c(c2)C2CC3CCN2CCC#N)cc1 (stereo not given),inactive
6,Cn1ncc([N+](=O)[O-])c1C(=O)Nc1cc(Cl)ccc1Cl,inactive
7,COc1ccccc1NC(=O)CSc1nnc(-c2ccoc2C)n1CCc1ccccc1,7.94 µM (active)
8,C=CCN1CCN(c2ccncc2S(=O)(=O)N2CCN(C)CC2)CC1,inactive
9,COc1ccc(CCNC(=O)CN(c2ccccc2)S(=O)(=O)c2ccccc2)cc1,inactive
10,COc1cccc(CNC(=O)c2n[nH]c3ccccc23)c1,inactive
11,COC(=O)c1ccc(CN2C(=O)NC(c3ccccc3)(c3ccccc3)C2=O)o1,inactive
12,O=C(CC(c1ccccc1)c1cc(Cl)ccc1O)NCCN1CCOCC1 (stereo not given),inactive
13,O=C(NCCCN1CCN(c2cccc(Cl)c2)CC1)c1nnc(Cc2ccc(F)cc2Cl)o1,12.6 µM (active)
14,CCc1nc2c(OCCc3cccc(OC)c3)cccn2c1N(C)C(=O)c1ccc(C)cc1,inactive
15,CC1CCC2(CC1)N=C(c1ccccc1)C(=O)N2CC(=O)Nc1ccc(F)c(Cl)c1 (stereo not given),10 µM (active)
16,CC(=O)C[C@@H]1OC[C@H](CO)N1S(=O)(=O)c1ccc(C)cc1,inactive
17,COc1ccc(NC(=O)C2Cc3c(-c4cccc(NC(C)=O)c4)ccnc3O2)cc1OC (stereo not given),inactive
18,COc1ccc(-c2[nH][nH]c(=O)c2NC(=O)c2ccc([N+](=O)[O-])cc2)cc1,inactive
19,CC1=C(C(=O)N2CCOCC2)CC(CC(=O)NCc2cccs2)C(=O)N1CCCN1CCCC1=O (stereo not given),inactive
20,FC(F)Oc1ccccc1C1CC(c2ccc(Br)s2)Nc2ncnn21 (stereo not given),7.94 µM (active)
21,COc1cccc(NC(=O)[C@H](Cc2c[nH]c3ccccc23)NC(=O)[C@@H]2Cc3ccccc3CN2)c1,3.98 µM (active)
22,O=c1[nH]n(-c2ccc([N+](=O)[O-])cc2)c(=O)c2ccccc12,5.01 µM (active)
23,O=C(OCCN1CCOCC1)C1(c2ccccc2)CCCCC1,inactive
24,COc1ccc(CN2C(=O)C(CC(=O)NC3CCCCC3)CC(C(=O)N3CCOCC3)=C2C)cc1 (stereo not given),inactive
25,COC(=O)Cc1ccc(OC2(C)CCN(Cc3ccc4c(c3)OCCO4)C2)cc1 (stereo not given),inactive

row,SMILES,Potency
1,CCOc1ccccc1NC(=O)CCS(=O)(=O)c1cccc2nsnc12,inactive
2,C[C@@H]1CN([C@@H](C)CO)C(=O)c2c(c3ccccc3n2C)-c2ccccc2CO[C@H]1CN(C)C(=O)C1CC1,inactive
3,CCOc1ccc2[nH]c(=O)c(CN(CCCO)S(=O)(=O)c3ccc(F)cc3)cc2c1,inactive
4,CCNC(=S)Nc1cccc(Cl)c1C,inactive
5,CCCc1nc(NCc2ccc3c(c2)OCO3)c2nnn(Cc3ccccc3Cl)c2n1,inactive
6,Nc1ncnc2c1ncn2[C@@H]1O[C@H](C(=O)N2CCCN(Cc3ccccc3F)CC2)[C@@H](O)[C@H]1O,inactive
7,CN1OC[C@@H]2CN(C(=O)C(C)(C)C)[C@H](c3ccc(-n4ccnc4)cc3)C[C@@H]21,inactive
8,COc1cc(C)c(CN2CCN(C(=O)CCC(=O)c3ccc(C)s3)CC2)cc1OC,inactive
9,Cc1ccccc1Cn1c(C)c(C(=O)NCc2cccc(C(F)(F)F)c2)sc1=O,inactive
10,CC(=O)N1Cc2cc(C(=O)NCc3cccc(F)c3)nc(-c3cccc(C4=CCCCC4)c3)c2[C@H]1CCO,inactive
11,Oc1c(Br)cccc1/C=N/Nc1c(F)c(F)c(F)c(F)c1F,inactive
12,COc1ccc(NC(=O)c2sc3nc(C)nc(N4CCN(c5ccccn5)CC4)c3c2C)c(OC)c1,inactive
13,CC(=O)Nc1ccc(-c2ccnc3c2CC(C(=O)NC(C)C)O3)cc1 (stereo not given),inactive
14,Oc1ccc(N2CCN(C(=S)NCc3ccccc3)CC2)cc1,inactive
15,CCOC(=O)N1CCN(C(=O)C[C@@H]2C[C@@]3(C(=O)OC)CC(C)(C)CC=C3N(Cc3ccco3)C2=O)CC1,inactive
16,CCN(CC(=O)Nc1cc(Cl)ccc1C)C(=O)CN1C(=O)NC2(CCCC2)C1=O,inactive
17,CN(Cc1ccccc1)C(=O)COc1ccccc1,inactive
18,O=C(O)C(=Cc1ccc([N+](=O)[O-])cc1)CCc1ccccc1,inactive
19,C[C@H]1CN([C@@H](C)CO)C(=O)CCCn2cc(nn2)CO[C@@H]1CN(C)S(=O)(=O)c1cccs1,inactive
20,O=S1(=O)CCN(C2CCCCCCCCCCC2)CC1,inactive
21,Cc1[nH]c2ccccc2c1C(=O)CSCC(=O)O,inactive
22,O=C(Nc1cc(F)ccc1F)c1ccc2c(=O)n3c(nc2c1)CCC3,inactive
23,Cc1nc(NC(=O)C2CCCCC2)sc1C,8.91 µM (active)
24,O=C(CC[C@H]1O[C@@H](n2ccc(=O)[nH]c2=O)[C@H](O)[C@@H]1O)N[C@H](Cc1ccccc1)C(=O)NCCCN1CCCC1=O,inactive
25,CCOC(=O)C1C(C)C(C(C)(C)C)N(S(=O)(=O)c2ccc(C)cc2)C1c1ccccc1 (stereo not given),inactive

row,SMILES,Potency
1,CC1=C(C(=O)N2CCOCC2)CC(CC(=O)NCc2cccc3ccccc23)C(=O)N1CCC1=CCCCC1 (stereo not given),inactive
2,CCc1nc2c(=O)[nH]cnc2o1,inactive
3,C[C@@H]1CC2=C(C(=O)OC(C)(C)O2)[C@@H](C2CC2)O1,inactive
4,COC(=O)C(Cc1c[nH]c2ccccc12)NC(=O)CCNC(=O)c1ccco1 (stereo not given),inactive
5,CCN(CC)CCNC(=O)c1sc2ncn(CC(=O)Nc3ccc(C)c(Cl)c3)c(=O)c2c1C,11.2 µM (active)
6,COc1ccc2[nH]c(=O)c(CN(Cc3cccnc3)S(=O)(=O)c3ccccc3F)cc2c1,5.01 µM (active)
7,C/C(COc1ccccc1)=N\NC(=O)c1nnn(-c2nonc2N)c1-c1ccc(C)cc1,inactive
8,N#C/C(=C(/O)COc1cccc2ccccc12)c1nc2ccccc2[nH]1,inactive
9,Cc1ccc(F)c(S(=O)(=O)NC(=O)C2(C)CCN2C(=O)CCc2cccs2)c1 (stereo not given),inactive
10,O=C(c1[nH]ncc1-c1ccc(Cl)cc1)C1CO1 (stereo not given),11.2 µM (active)
11,O=C(Nc1ccc(Cl)cc1)C1Cc2c(-c3ccc4c(c3)OCO4)ccnc2O1 (stereo not given),11.2 µM (active)
12,Nc1[nH]c(C(=O)c2ccccc2)c(-c2ccncc2)c1C(=O)NCc1cccc2ccccc12,inactive
13,Cc1ccc2sc(N(CCN(C)C)C(=O)/C=C/c3cccs3)nc2c1C,inactive
14,CCOC1=C2[C@@H](CN(S(=O)(=O)c3ccc(C)cc3)[C@H]2c2ccccc2F)[C@H]2C(=O)N(Cc3ccccc3)C(=O)[C@H]2C1,inactive
15,CCCNC(=O)c1cc2c(c(-c3cccc(-c4ccc(C#N)cc4)c3)n1)[C@@H](CCO)N(C(=O)CC)C2,inactive
16,CCCCNC(=O)C[C@@H]1C[C@@]2(C(=O)OC)CC(C)(C)CC=C2N(Cc2ccco2)C1=O,inactive
17,COCCN(CCOC)S(=O)(=O)c1ccc(/C(O)=C(\C#N)c2nc3ccccc3[nH]2)cc1,inactive
18,CC(=O)Nc1cncc(-c2ccccc2CO)n1,inactive
19,CC(C)C[C@H]1CNC(=O)C(=O)N1C[C@H]1CCCN1C[C@H](Cc1ccc(O)cc1)N1C[C@H](CC(C)C)N(CC2CCCCCC2)C(=O)C1=O,inactive
20,Cc1cccc(CN2CCN(C3CN(Cc4ccccc4)S(=O)(=O)C3)CC2)c1 (stereo not given),inactive
21,CCC(C)CN1C(=O)CSCC1(C)C(=O)NCc1ccccc1 (stereo not given),inactive
22,COc1ccc(/C=N/Nc2ncnc3sc4c(c23)CCCC4)cc1O,10 µM (active)
23,O=S(=O)(Cc1ccc(Cl)cc1Cl)c1ccc(Cl)cc1,12.6 µM (active)
24,CC(C)N(C(=O)[C@H]1C[C@H](CC(=O)NCCC2=CCCCC2)C(=O)N2CCc3c([nH]c4cc(CCC(=O)N(C)C)ccc34)[C@]12C)C(C)C,inactive
25,Cc1cccc(N2CC(C(=O)Nc3ccccc3N3CCCC3)CC2=O)c1C (stereo not given),inactive

row,SMILES,Potency
1,CC1CCc2sc(C(=O)NCC(c3ccco3)N3CCCCC3)cc2C1 (stereo not given),8.91 µM (active)
2,CCC(C)CN1C(=O)CN(S(C)(=O)=O)CC1(C)C(=O)Nc1ccc2c(c1)OCCO2 (stereo not given),inactive
3,CN(c1ccccc1)S(=O)(=O)c1cccc(C(=O)NNC(=O)c2ccncc2)c1,inactive
4,Oc1ccc(-c2nc3ccccc3nc2-c2ccc(O)cc2O)c(O)c1,4.47 µM (active)
5,COc1cccc(NC(=O)C2CCCN2C(=O)OCc2ccccc2)c1 (stereo not given),inactive
6,COc1cccc(-c2cc3nc(NCc4ccccc4OC)n(C)c(=O)c3s2)c1,inactive
7,Cc1cc(C)c2sc(NC(=O)c3ccc(S(=O)(=O)N4CCCC4)cc3)nc2c1,inactive
8,CC1=NN(C(=O)c2ccccc2Br)C(O)(c2cccnc2)C1 (stereo not given),inactive
9,Cc1nc2ccccc2c(C(=O)O)c1-c1ccccn1,inactive
10,COc1ccc(C(CNC(=O)c2cccc(S(=O)(=O)Nc3ccc(Br)cc3)c2)N(C)C)cc1 (stereo not given),10 µM (active)
11,COc1ccc(OC)c(C(O)c2ncc(-c3cccc(C(F)(F)F)c3)[nH]2)c1 (stereo not given),inactive
12,COC(=O)C[C@H]1C[C@@H]2c3cc(N(C)C)ccc3O[C@@H]2[C@H](CO)O1,inactive
13,OC[C@@H]1CN(C2CCCC2)C[C@H](n2cnc3c(NC4CCC4)ncnc32)O1,inactive
14,C[C@H](NC(=O)OC(C)(C)C)c1nnc(SCC(=O)Nc2ccc(Br)cc2)o1,inactive
15,O=C(COc1ccc(Br)cc1)OCC(=O)c1ccc[nH]1,inactive
16,N#CCSc1nc2ccc(N3CCOCC3)cc2c(=O)n1CCc1ccccc1,inactive
17,Cc1cccc2nc(-c3ccc(Cl)s3)c(Nc3ccc4c(c3)OCCO4)n12,10 µM (active)
18,COc1cc(OC)cc(C(=O)NC2CCN(C(=O)N3c4ccccc4Sc4ccccc43)CC2)c1,10 µM (active)
19,Cc1cc(C)c2nc(N(CCN(C)C)C(=O)/C=C/c3cccs3)sc2c1,inactive
20,C[C@H]1CN([C@@H](C)CO)C(=O)CCCn2nncc2CO[C@@H]1CN(C)Cc1ccc(Oc2ccccc2)cc1,inactive
21,CC1(C(=O)Nc2ccccc2Br)CCN1C(=O)CC1CC1 (stereo not given),inactive
22,O=C(NNC(=O)c1ccccc1O)c1ccccc1O,5.01 µM (active)
23,COc1ccc(C(=O)NCCCN2CCOCC2)cc1Br,inactive
24,Cc1cc2nc(NC(=O)c3ccc(S(=O)(=O)N4CCOCC4)cc3)sc2cc1C,inactive
25,CN1CCN(CCCNC(=O)c2cc3c(=O)oc4ccccc4c3s2)CC1,inactive
